Measurements: article PMC5540273 (PLoS ONE, 2017)

What was measured:
Conditions in all cases: concentration: 1 μM,replicates: in singlicate; n = 1
ASK2 = tested on: T1, ASK2
T1 construct: gene MAP3K6

AURKA = tested on: AURKA
AURKB = tested on: AURKB
AURKC = tested on: AURKC
AXL = tested on: AXL
BIKE = tested on: T2, BIKE
T2 construct: gene BMP2K

BLK = tested on: BLK
BMPR1A = tested on: BMPR1A
BMPR1B = tested on: BMPR1B
BMPR2 = tested on: BMPR2
BMX = tested on: BMX
BRAF = tested on: BRAF
BRK = tested on: T3, BRK
T3 construct: gene PTK6

BRSK1 = tested on: BRSK1
BRSK2 = tested on: BRSK2
BTK = tested on: BTK
BUB1 = tested on: BUB1
CAMK1B = tested on: CAMK1B
CAMK1D = tested on: CAMK1D
CAMK1G = tested on: CAMK1G
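Note: KINOMEscan kinase panel screen.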

Compound	%Inh (ASK2)	%Inh (AURKA)	%Inh (AURKB)	%Inh (AURKC)	%Inh (AXL)	%Inh (BIKE)	%Inh (BLK)	%Inh (BMPR1A)	%Inh (BMPR1B)	%Inh (BMPR2)	%Inh (BMX)	%Inh (BRAF)	%Inh (BRK)	%Inh (BRSK1)	%Inh (BRSK2)	%Inh (BTK)	%Inh (BUB1)	%Inh (CAMK1B)	%Inh (CAMK1D)	%Inh (CAMK1G)
Cc1n[nH]c2cc(Nc3ccnc(Nc4cccc(CN5CCOCC5)c4)n3)ccc12 [GW682569]	0%	98.9%	55%	93.5%	35%	98.1%	0%	0%	87%	6%	11%	0%	47%	0%	0%	60%	36%	37%	26%	1%
Cc1cccc2c(-c3ccncc3)c(-c3ccc(F)cc3)nn12.Cl [GW461487]	0%	7%	0%	0%	0%	3%	22%	0%	0%	0%	15%	14%	0%	0%	0%	0%	52%	0%	4%	20%
C[C@@H]1CCN(C(=O)N2CCCC2)C[C@@H]1N(C)c1ncnc2[nH]ccc12	0%	57%	31%	6%	7%	25%	0%	0%	13%	20%	1%	11%	0%	0%	5%	1%	25%	18%	8%	5%
COC(=O)Nc1nc2cc(Oc3ccc(NC(=O)Nc4cc(C(F)(F)F)ccc4Cl)cc3)ccc2[nH]1.Cl [GW697465]	0%	0%	86%	53%	98%	8%	63%	0%	0%	21%	95.2%	41%	12%	0%	0%	7%	67%	0%	13%	0%
COc1cc2ncn(-c3cc(OCC4CCCCC4)c(C(N)=O)s3)c2cc1OC [GSK204559]	8%	0%	13%	60%	0%	90%	33%	0%	0%	5%	10%	0%	8%	30%	45%	0%	17%	6%	16%	11%
